From paper PMC11006913

Target: CRX (Homo sapiens, UniProt O43186 26-111)
Assay: PBM; 200 nM protein, PBS
Details: dsDNA, one strand shown

CRX (Homo sapiens, UniProt O43186 26-111), sequence (O43186 26-111): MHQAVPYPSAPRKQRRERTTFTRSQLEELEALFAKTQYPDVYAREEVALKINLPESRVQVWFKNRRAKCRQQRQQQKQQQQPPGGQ

Question: How did the binding signal turn out when AATAATCT was run?
Answer: 12.7 upbm affinity estimate (log intensity, higher = more binding, comparable within an allelic series)

Question: ACCCAGTG was tested. Which binding signal did it give?
Answer: 8.01 upbm affinity estimate (log intensity, higher = more binding, comparable within an allelic series)

Question: How did the binding signal turn out when AGAGAGAC was run?
Answer: 8.36 upbm affinity estimate (log intensity, higher = more binding, comparable within an allelic series)

Question: Which binding signal does the source give for CCAGTGCA here?
Answer: 8.15 upbm affinity estimate (log intensity, higher = more binding, comparable within an allelic series)

Question: For GAAGTTCC, which binding signal is on record?
Answer: 8.51 upbm affinity estimate (log intensity, higher = more binding, comparable within an allelic series)

Question: AGAATCCC was tested. Which binding signal did it give?
Answer: 10.2 upbm affinity estimate (log intensity, higher = more binding, comparable within an allelic series)

Question: Which binding signal does the source give for CACGGCGA here?
Answer: 8.27 upbm affinity estimate (log intensity, higher = more binding, comparable within an allelic series)

Question: How did the binding signal turn out when GGCGTCCC was run?
Answer: 8.17 upbm affinity estimate (log intensity, higher = more binding, comparable within an allelic series)

Question: For AGATTATA, which binding signal is on record?
Answer: 12.9 upbm affinity estimate (log intensity, higher = more binding, comparable within an allelic series)

Question: With AATCTCCC as the sequence, how does the binding signal read?
Answer: 10.7 upbm affinity estimate (log intensity, higher = more binding, comparable within an allelic series)

Question: For AAGGGTGG, which binding signal is on record?
Answer: 8.2 upbm affinity estimate (log intensity, higher = more binding, comparable within an allelic series)

Question: How did the binding signal turn out when AAGTATAA was run?
Answer: 10.6 upbm affinity estimate (log intensity, higher = more binding, comparable within an allelic series)

Question: Which binding signal does the source give for CACCAGGC here?
Answer: 8.58 upbm affinity estimate (log intensity, higher = more binding, comparable within an allelic series)

Question: Which binding signal does the source give for GCTATTTA here?
Answer: 10.3 upbm affinity estimate (log intensity, higher = more binding, comparable within an allelic series)

Question: For GCAGATCA, which binding signal is on record?
Answer: 10.3 upbm affinity estimate (log intensity, higher = more binding, comparable within an allelic series)

Question: Which binding signal does the source give for GGAGACCC here?
Answer: 8.12 upbm affinity estimate (log intensity, higher = more binding, comparable within an allelic series)

Question: For CGCGGCAG, which binding signal is on record?
Answer: 8.09 upbm affinity estimate (log intensity, higher = more binding, comparable within an allelic series)

Question: How did the binding signal turn out when ATTTAAGA was run?
Answer: 11.1 upbm affinity estimate (log intensity, higher = more binding, comparable within an allelic series)

Question: Which binding signal does the source give for ACAGGCAC here?
Answer: 8.14 upbm affinity estimate (log intensity, higher = more binding, comparable within an allelic series)

Question: With AGTGTGTC as the sequence, how does the binding signal read?
Answer: 8.28 upbm affinity estimate (log intensity, higher = more binding, comparable within an allelic series)

Question: Which binding signal does the source give for GAAATCCA here?
Answer: 10.7 upbm affinity estimate (log intensity, higher = more binding, comparable within an allelic series)

Question: Which binding signal does the source give for CGGGTCAC here?
Answer: 7.89 upbm affinity estimate (log intensity, higher = more binding, comparable within an allelic series)

Question: TAATCCAA was tested. Which binding signal did it give?
Answer: 13 upbm affinity estimate (log intensity, higher = more binding, comparable within an allelic series)

Question: ACACGCCC was tested. Which binding signal did it give?
Answer: 8.11 upbm affinity estimate (log intensity, higher = more binding, comparable within an allelic series)

Question: How did the binding signal turn out when AGCACCAG was run?
Answer: 8.33 upbm affinity estimate (log intensity, higher = more binding, comparable within an allelic series)

Question: With ACACTACC as the sequence, how does the binding signal read?
Answer: 8.32 upbm affinity estimate (log intensity, higher = more binding, comparable within an allelic series)

Question: ACTGCAGT was tested. Which binding signal did it give?
Answer: 8.23 upbm affinity estimate (log intensity, higher = more binding, comparable within an allelic series)

Question: Which binding signal does the source give for AGTGCACG here?
Answer: 8.25 upbm affinity estimate (log intensity, higher = more binding, comparable within an allelic series)

Question: TAAGATTA was tested. Which binding signal did it give?
Answer: 12.8 upbm affinity estimate (log intensity, higher = more binding, comparable within an allelic series)

Question: With GGGCGCAC as the sequence, how does the binding signal read?
Answer: 7.78 upbm affinity estimate (log intensity, higher = more binding, comparable within an allelic series)

Question: With GGTCGAAC as the sequence, how does the binding signal read?
Answer: 8.09 upbm affinity estimate (log intensity, higher = more binding, comparable within an allelic series)

Question: With AATCACTA as the sequence, how does the binding signal read?
Answer: 10.3 upbm affinity estimate (log intensity, higher = more binding, comparable within an allelic series)

Question: With ACTAATCT as the sequence, how does the binding signal read?
Answer: 13.1 upbm affinity estimate (log intensity, higher = more binding, comparable within an allelic series)

Question: For GCCTGACA, which binding signal is on record?
Answer: 8.49 upbm affinity estimate (log intensity, higher = more binding, comparable within an allelic series)

Question: How did the binding signal turn out when CCGAACCG was run?
Answer: 8.21 upbm affinity estimate (log intensity, higher = more binding, comparable within an allelic series)

Question: With CTGGTCGA as the sequence, how does the binding signal read?
Answer: 8.44 upbm affinity estimate (log intensity, higher = more binding, comparable within an allelic series)

Question: Which binding signal does the source give for GTTTAAAA here?
Answer: 9.91 upbm affinity estimate (log intensity, higher = more binding, comparable within an allelic series)

Question: How did the binding signal turn out when ACCAGTCG was run?
Answer: 8.53 upbm affinity estimate (log intensity, higher = more binding, comparable within an allelic series)

Question: For GGGAGACA, which binding signal is on record?
Answer: 8.13 upbm affinity estimate (log intensity, higher = more binding, comparable within an allelic series)

Question: For AGAAGGAG, which binding signal is on record?
Answer: 8.23 upbm affinity estimate (log intensity, higher = more binding, comparable within an allelic series)

Target: CRX (Homo sapiens, UniProt O43186 26-111, E42D)
Assay: PBM; 200 nM protein, PBS
Details: dsDNA, one strand shown

CRX (Homo sapiens, UniProt O43186 26-111, E42D), sequence (O43186 26-111 E42D): as the sequence (O43186 26-111) above, with E17D counted along it

Question: AATAATCT was tested. Which binding signal did it give?
Answer: 12.7 upbm affinity estimate (log intensity, higher = more binding, comparable within an allelic series)

Question: With ACCCAGTG as the sequence, how does the binding signal read?
Answer: 8.16 upbm affinity estimate (log intensity, higher = more binding, comparable within an allelic series)

Question: Which binding signal does the source give for AGAGAGAC here?
Answer: 8.46 upbm affinity estimate (log intensity, higher = more binding, comparable within an allelic series)

Question: For CCAGTGCA, which binding signal is on record?
Answer: 8.21 upbm affinity estimate (log intensity, higher = more binding, comparable within an allelic series)

Question: GAAGTTCC was tested. Which binding signal did it give?
Answer: 8.44 upbm affinity estimate (log intensity, higher = more binding, comparable within an allelic series)

Question: How did the binding signal turn out when AGAATCCC was run?
Answer: 10 upbm affinity estimate (log intensity, higher = more binding, comparable within an allelic series)

Question: How did the binding signal turn out when CACGGCGA was run?
Answer: 8.25 upbm affinity estimate (log intensity, higher = more binding, comparable within an allelic series)

Question: With GGCGTCCC as the sequence, how does the binding signal read?
Answer: 8.13 upbm affinity estimate (log intensity, higher = more binding, comparable within an allelic series)

Question: Which binding signal does the source give for AGATTATA here?
Answer: 12.8 upbm affinity estimate (log intensity, higher = more binding, comparable within an allelic series)

Question: For AATCTCCC, which binding signal is on record?
Answer: 10.4 upbm affinity estimate (log intensity, higher = more binding, comparable within an allelic series)

Question: AAGGGTGG was tested. Which binding signal did it give?
Answer: 8.31 upbm affinity estimate (log intensity, higher = more binding, comparable within an allelic series)

Question: For AAGTATAA, which binding signal is on record?
Answer: 10.5 upbm affinity estimate (log intensity, higher = more binding, comparable within an allelic series)

Question: How did the binding signal turn out when CACCAGGC was run?
Answer: 8.49 upbm affinity estimate (log intensity, higher = more binding, comparable within an allelic series)

Question: With GCTATTTA as the sequence, how does the binding signal read?
Answer: 10.1 upbm affinity estimate (log intensity, higher = more binding, comparable within an allelic series)

Question: For GCAGATCA, which binding signal is on record?
Answer: 10 upbm affinity estimate (log intensity, higher = more binding, comparable within an allelic series)

Question: How did the binding signal turn out when GGAGACCC was run?
Answer: 8.25 upbm affinity estimate (log intensity, higher = more binding, comparable within an allelic series)

Question: With CGCGGCAG as the sequence, how does the binding signal read?
Answer: 8.17 upbm affinity estimate (log intensity, higher = more binding, comparable within an allelic series)

Question: How did the binding signal turn out when ATTTAAGA was run?
Answer: 10.8 upbm affinity estimate (log intensity, higher = more binding, comparable within an allelic series)

Question: For ACAGGCAC, which binding signal is on record?
Answer: 8.14 upbm affinity estimate (log intensity, higher = more binding, comparable within an allelic series)

Question: For AGTGTGTC, which binding signal is on record?
Answer: 8.38 upbm affinity estimate (log intensity, higher = more binding, comparable within an allelic series)
